# Assay outcomes from PubChem BioAssay.
# The list is not random: actives were taken first. Their share in the collection is about 9.5%.
# HPGD inh – HPGD (human) dehydrogenase inhibition. P15428. purified HPGD, NADH fluorescence kinetic, PGE2 substrate. Potency, µM, for the others: at the highest dose activity change, negative = inhibition, hits mostly inhibitors. 4.3% of 150,000 active; active = well fitted inhibition curve with a large enough effect, not every such curve was filed as active; inconclusive = small, poorly fitted or top-dose-only effect, or another doubt; inactive = no such curve, though single readings can be large or run the other way
#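 NADH formation kinetics: reaction with 30 uM PGE2 and 1 mM NAD+ (final), 20 nM enzyme, Tris-HCl pH 8 with Tween 20, after 15 min compound preincubation at room temperature. Fluorescence change, last versus first of five reads.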
# Tau fluor cs – counter-screen for tau fibril formation inhibitors; 0.93% of 280,000 active; Potency, µM (series often up to 57.7 µM), for the others: at the highest dose activity change, negative = decrease; tau K18 P301L Alexa594 fluorescence, heparin fibrillization; also: nearly all actives have a fitted effect of over 55% in size
#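 Human K18 P301L tau (15 uM unlabeled plus 0.24 uM Alexa 594-labeled, final) in 100 mM sodium acetate pH 7 was mixed with compound and 20 uM heparin and incubated 6 hr at 37 C.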
# Tau fibril FP – tau fibrillization inhibition (FP) | K18 P301L tau heparin fibrillization, Alexa594 FP, 6 h | Potency, µM (series often up to 57.7 µM), for inactives: at the top dose activity, negative = inhibition, most hits filed as inhibitors | 0.39% of 280,000 active | AID 1468; also: nearly all actives have a fitted effect of over 55% in size
# Target sequence (P10636 561-689 P618L limits assumed): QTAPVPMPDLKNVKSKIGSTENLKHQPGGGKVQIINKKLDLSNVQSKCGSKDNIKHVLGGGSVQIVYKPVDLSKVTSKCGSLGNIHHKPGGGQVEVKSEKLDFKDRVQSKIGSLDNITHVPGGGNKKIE
#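 Human K18 P301L fragment (15 uM unlabeled plus 0.24 uM Alexa 594-labeled) in 100 mM sodium acetate pH 7 with compound, aggregation induced by 20 uM heparin for 6 hr at 37 C. ThT (30 uM) added for 1 hr, then Alexa 594 FP read.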
# Tau fibril ThT – tau fibrillization inhibition (ThT binding); Potency, µM (doses to about 57.4 µM), without a hit: top-dose activity, negative = inhibition, actives largely listed as inhibitors; P10636; AID 1460; 2.1% of 270,000 active; recombinant tau K18 P301L, heparin-induced fibrillization, ThT fluorescence; also: nearly all actives have a fitted effect of over 55% in size
#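 ThT emission at 510 nm, taken 1 hr after adding 30 uM dye, quantifies aggregates formed when 20 uM heparin acts on human tau K18 P301L for 6 hr at 37 C.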
# ALDH1A1 block – blocks purified human ALDH1A1 activity; P00352; Purified ALDH1A1, NADH fluorescence, propionaldehyde substrate; Potency, µM (doses to about 75.3 µM), for inactives: at the highest dose activity, negative = inhibition, hits mostly inhibitors; 7.3% of 220,000 active; AID 1030; active = well fitted inhibition curve with a large enough effect, not every such curve was filed as active; inconclusive = small, poorly fitted or top-dose-only effect, or another doubt; inactive = no such curve, though single readings can be large or run the other way;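 also: plate controls were no enzyme wells and a reference inhibitor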
# Target sequence (P00352 whole entry, looked up): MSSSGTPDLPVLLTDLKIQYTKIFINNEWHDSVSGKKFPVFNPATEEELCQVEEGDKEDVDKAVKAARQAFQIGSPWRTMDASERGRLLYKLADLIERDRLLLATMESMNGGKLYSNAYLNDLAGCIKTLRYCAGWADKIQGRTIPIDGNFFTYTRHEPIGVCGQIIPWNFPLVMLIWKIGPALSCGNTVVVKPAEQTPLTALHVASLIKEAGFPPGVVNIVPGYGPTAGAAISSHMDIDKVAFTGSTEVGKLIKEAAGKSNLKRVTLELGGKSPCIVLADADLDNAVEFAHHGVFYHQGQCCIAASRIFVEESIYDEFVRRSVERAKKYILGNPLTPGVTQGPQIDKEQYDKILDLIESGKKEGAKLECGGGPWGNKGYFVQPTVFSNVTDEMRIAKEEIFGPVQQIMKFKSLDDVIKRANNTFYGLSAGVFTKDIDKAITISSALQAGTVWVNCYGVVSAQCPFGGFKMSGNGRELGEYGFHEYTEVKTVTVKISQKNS
# NPSR antag – antagonists of human neuropeptide S receptor cAMP signaling; Q6W5P4; CHO-NPSR cells, cAMP TR-FRET, antagonist mode; Potency, µM (highest dose often 38.3 µM), without a hit: top-dose activity change, negative = inhibition, hits mostly inhibitors; 1% of 220,000 active; AID 1461; also: nearly all actives have a fitted effect of over 50% in size
# An asterisk follows results filed as active; u = inconclusive; x = no result shown; [ ] = dose if it differs, or a comment. Unless noted, calls follow the shape of the dose curve; as a rule, active = well fitted curve in the direction sought with a large enough effect; inconclusive = small, poorly fitted or top-dose-only effect, or another doubt; inactive = no such curve, though single readings can be large; an effect the other way counts as inactive or inconclusive. Unless noted, % is scaled to controls: 0 for no effect and ±100 for the full control effect; potency is read from the fitted curve at half-maximal effect.
SMILES,HPGD inh,Tau fluor cs,Tau fibril FP,Tau fibril ThT,ALDH1A1 block,NPSR antag
NNC(=O)c1ccc(Cn2cc(Br)cn2)cc1,-6.0%,-3.5%,-4.7%,-3.9%,5.62µM*,7.5%
COc1ccccc1-n1c(-c2ccccc2)c[nH]c1=S,x,4.0%,-0.1%,-0.3%,2.51µM*,-5.5%
COC(=O)c1cc2oc(C)cc2n1Cc1ccc(C)cc1,x,-13.9%,-12.4%,u,x,x
Cc1ccc(NS(=O)(=O)c2ccc(N3CCN(c4ccc(O)cc4)CC3)c([N+](=O)[O-])c2)c(C)c1,-5.5%,11.2µM*[quencher],8.0%,14.1µM*,14.1µM*,-25.5%
O=C(Oc1ccc(C(=S)N2CCC(O)CC2)cc1)c1ccc(Cl)cc1,x,-6.5%,-1.7%,-1.2%,-4.5%,13.3%
Cc1ccc(CCNC(=O)CCCc2nnc3n(C)c(=O)c4sccc4n23)cc1,x,1.9%,-3.0%,1.6%,x,x
CCn1c(SCC(=O)N2CCN(c3cccc(Cl)c3)CC2)nc2ccccc2c1=O,-18.3%,-17.0%,-1.6%,u,28.2µM*,u
CC(C)NC(=O)CN1C(=O)C(=O)c2ccccc21,-11.1%,-11.2%,0.9%,-9.5%,-4.8%,10.7%[46.1 µM]
CCN1CCN(Cc2nc3c(c(=O)n(C)c(=O)n3C)n2CCCc2ccccc2)CC1,-14.4%,-10.4%,u,-2.2%,12.6µM*,-2.5%[46.1 µM]
Oc1ccc(/C=N/n2c(-c3ccco3)csc2=Nc2cccnc2)c(O)c1,-13.6%,u,-2.0%,u,-5.5%,-4.0%
COc1cccc(NC(=O)CSc2nc3n[nH]c(C)c3c(=N)n2-c2cccc(OC)c2)c1,u,u,-16.0%,-6.2%,u,u
Cc1oc2cc(OCc3cnn(-c4ccccc4)c3)ccc2c(=O)c1Oc1ccccc1F,-18.0%,-19.2%,-1.8%,-15.5%,5.01µM*,-22.2%
O=C(N/N=C/c1ccc(O)c(O)c1O)/C(=C/c1ccc([N+](=O)[O-])cc1)NC(=O)c1ccccc1,25.1µM*,u,8.91µM*,3.55µM*,10µM*,-9.4%[46.1 µM]
CC(=O)N1c2c(cc(Br)cc2S(=O)(=O)N2CCN(C(=O)c3ccco3)CC2)CC1C (stereo not drawn),14.1µM*,-4.1%,-4.6%,-2.0%,-8.4%,-8.5%[46.1 µM]
NC(CO)C(=O)NNCc1ccc(O)c(O)c1O (stereo not drawn),-8.9%,u,3.16µM*,3.16µM*,3.44µM*,u
Cc1ccc(C(=O)NCC2CCCO2)cc1N1CCCC1=O (stereo not drawn),11.2µM*,-0.2%,-0.4%,0.8%,0.1%,-5.8%[46.1 µM]
COc1cc(/C=N/N=C/c2c[nH]c(=O)c(C#N)c2Nc2ccccc2)ccc1O,x,-12.5%,-9.3%,-11.5%,x,6.6%
CC(=O)C1=C(c2ccc(F)cc2)N(C(C)=O)n2c(nnc2C2CCCCC2)S1,x,-13.2%,-15.0%,u,x,x
CCc1cccc(-n2nnc(-c3nc(-c4ccccc4Cl)no3)c2N)c1,x,4.0%,-7.3%,1.2%,x,x
CC(C)(C)c1cnnn1-c1ccc(C=O)cc1,1.3%,11.4%,7.2%,-11.1%,25.1µM*,u
CCOC(=O)c1sc2nccc(OC)c2c1N=CNOC,x,-5.1%,-7.1%,-7.6%,3.1%,-5.4%
COc1ccccc1-n1c(SCC(=O)O)nnc1-c1ccc(S(=O)(=O)N2CCCCC2)cc1,u,-2.9%,6.8%,-8.5%,12.6µM*,-6.3%[46.1 µM]
Cc1nn(CCC(=O)Nc2ccc(Cl)cc2)c(C)c1S(=O)(=O)N1CCCCC1,x,-24.0%,u,-0.5%,x,x
Cc1ccc(C(=O)NC(=S)Nc2ccc(N3CCOCC3)cc2)c(C)c1,x,-28.0%,6.5%,u,31.6µM*,-3.2%
COC(=O)CCC(=O)NC(=S)Nc1sc(C)c(C)c1C(N)=O,-29.5%,1.9%,-3.8%,-12.4%,u,-36.2%
SMILES,HPGD inh,Tau fluor cs,Tau fibril FP,Tau fibril ThT,ALDH1A1 block,NPSR antag
COCCN=c1scc(-c2ccco2)n1/N=C/c1ccc(O)c(O)c1O,x,u,25.1µM*,12.6µM*,8.91µM*,-20.4%
COc1cc2c(cc1OC)-c1c(OC)c(OC)cc3ccnc(c13)C2=O,8.91µM*,u,-20.9%,7.08µM*,-4.2%,-19.1%
C(=N\Nc1nc2ccccc2s1)/c1cccs1,-11.6%,14.1µM*[quencher],u,14.1µM*,1.3%,u
COc1ccc2c(c1)c1c(c(=O)n(Cc3ccccc3)c(=O)n1Cc1cc(C)ccc1C)n2C,x,-5.2%,3.3%,1.2%,x,x
CCOc1ccc(NCc2nnc(SCc3ccc(Cl)cc3)n2-c2ccccc2)cc1,-5.4%,u,4.4%,u,15.8µM*,-58.9%
Cc1ccccc1CNC(=O)c1sc2ncnc(N(C)C3CCCCC3)c2c1C,x,-6.7%,1.5%,-8.6%,x,x
CCn1c(SCC(=O)c2ccccc2)nc2ccccc2c1=O,x,-27.9%,-9.7%,u,15.8µM*,-25.3%
COc1ccc(N2C(=O)C(Cl)=C(N3CCCC3)C2=O)cc1,-6.4%,-21.1%,u,u,-9.8%,-23.7%[46.1 µM]
Cc1cc(S(=O)(=O)NCc2ccccc2)ccc1OCC(=O)NCC1CCCO1 (stereo not drawn),x,-2.6%,-3.5%,-1.4%,8.0%,-3.2%
CCOc1cccc(N2C(=O)CC(N3CCC(C(N)=O)(N4CCCCC4)CC3)C2=O)c1 (stereo not drawn),-12.8%,0.4%,3.7%,-5.4%,25.1µM*,-3.2%[46.1 µM]
COC(=O)c1ccc(C(=O)OC)c(NC(=O)CN(C)Cc2ccccc2)c1,-11.3%,-8.5%,2.9%,-12.1%,0.3%,-22.6%
O=C(CSc1nc(C2CC2)nc2ccccc12)N1c2ccccc2Sc2ccc(C(F)(F)F)cc21,-10.4%,-8.2%,-2.1%,-8.4%,0.6%,7.94µM*
Cc1nc(-c2ccc(NS(C)(=O)=O)cc2)cs1,15.8µM*,-1.2%,-3.9%,-8.2%,12.5%,-0.9%[46.1 µM]
CC[C@H]1CC[C@H]2[C@@H]3CC=C4C[C@H](OC(C)=O)[C@@H](N)C[C@@]4(C)[C@H]3CC[C@@]12C,-5.9%,x,x,x,6.3%[13.5 µM],x
COc1ccc(-c2ccc(C3C(C#N)=C(N)Oc4n[nH]c(C)c43)o2)cc1 (stereo not drawn),-27.9%,u,-1.0%,4.47µM*,-2.4%,-14.9%[46.1 µM]
CC1CCN(S(=O)(=O)N2CCC(C(=O)NCc3ccccc3Cl)CC2)CC1,x,-7.0%,-12.8%,6.9%,x,x
CN(C)C(=O)c1cc2cc([N+](=O)[O-])ccc2s1,-15.3%,-3.0%,1.4%,-9.6%,-3.7%,5.7%[46.1 µM]
O=C(CSc1nnc(-c2ccccc2)o1)c1ccc2c(c1)OCCO2,-7.1%,-15.6%,-11.6%,-12.1%,3.16µM*,3.2%[7.67 µM]
COc1cc(O)c2c(c1)C(=O)c1cc(C)cc(O)c1C2=O,u,-17.4%,-3.6%,u,u,x
NS(=O)(=O)c1ccc(CCNCC(=O)NC2CC2)cc1,x,-8.4%,-0.2%,-3.5%,-4.9%,-24.5%
Cc1cccc(Sc2ccc([N+](=O)[O-])cn2)c1,-6.6%,-3.9%,7.5%,0.8%,-5.5%,-3.5%
